# An excerpt weighted towards active compounds, which were near 9.8% of everything screened.
# JMJD2E inh – qHTS Assay for Inhibitors of Human Jumonji Domain Containing 2E (JMJD2E); Lysine-specific demethylase 4E (Homo sapiens), B2RXH2; JMJD2E catalytic domain, FDH-coupled NADH fluorescence (FDH is formaldehyde dehydrogenase); Potency, µM (top dose mostly 57.1 µM), for the others: at the highest dose activity change, negative = inhibition, usual class: inhibitors; 230,000 tested, 1.6% active; AID 2147, 2009;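 note: potency is the fitted concentration of half-maximal effect; 0% = wells with enzyme and -100% = buffer wells without enzyme; nearly all actives have a fitted effect of over 50% in size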
# Target sequence (B2RXH2 1-337 limits assumed): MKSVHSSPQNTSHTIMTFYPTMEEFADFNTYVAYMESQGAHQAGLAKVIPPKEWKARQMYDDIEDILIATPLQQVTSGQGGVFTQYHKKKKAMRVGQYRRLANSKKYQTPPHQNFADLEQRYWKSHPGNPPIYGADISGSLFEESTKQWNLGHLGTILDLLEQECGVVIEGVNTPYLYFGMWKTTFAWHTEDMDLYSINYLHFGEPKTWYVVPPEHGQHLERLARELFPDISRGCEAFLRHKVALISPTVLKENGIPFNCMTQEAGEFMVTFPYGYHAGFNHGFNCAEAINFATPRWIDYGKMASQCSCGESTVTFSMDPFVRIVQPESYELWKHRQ
# HTT aggregate – qHTS Multiplex Assay to Identify Dual Action Probes in a Cell Model of Huntington: Aggregate Formation (GFP); 220,000 tested, 1.1% active; AID 1688, 2009; PC12 HttQ103-GFP aggregates, Acumen cytometry, 40 h; Potency, µM (titrated, usually from 46.1 µM), without a hit: at the highest dose activity change, negative = inhibition, most hits filed as inhibitors; active = well fitted curve in the direction sought with a large enough effect; inconclusive = small, poorly fitted or top-dose-only effect, or another doubt; inactive = no such curve, though single readings can be large; an effect the other way counts as inactive or inconclusive; note: potency is the fitted concentration of half-maximal effect; % is set by controls: 0 for no effect and ±100 for the full control effect; nearly all actives have a fitted effect of over 60% in size
#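 Aggregates are detected as GFP objects 1–25 µm with signal 6 STDEV over background in lysates of induced PC12 cells. These carry Huntingtin exon 1 with 103 glutamines fused to GFP under an ecdysone promoter; compounds titrated.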
# HPGD block – qHTS Assay for Inhibitors of HPGD (15-Hydroxyprostaglandin Dehydrogenase) | 150,000 tested, 4.3% active | AID 894, 2007 | purified HPGD, NADH fluorescence kinetic, PGE2 substrate | Potency, µM, without a hit: top-dose activity change, negative = inhibition, actives largely listed as inhibitors | 15-hydroxyprostaglandin dehydrogenase [NAD(+)] (Homo sapiens), P15428; note: potency is the fitted concentration of half-maximal effect; % is set by controls: 0 for no effect and ±100 for the full control effect
# Target sequence (P15428 whole entry, looked up): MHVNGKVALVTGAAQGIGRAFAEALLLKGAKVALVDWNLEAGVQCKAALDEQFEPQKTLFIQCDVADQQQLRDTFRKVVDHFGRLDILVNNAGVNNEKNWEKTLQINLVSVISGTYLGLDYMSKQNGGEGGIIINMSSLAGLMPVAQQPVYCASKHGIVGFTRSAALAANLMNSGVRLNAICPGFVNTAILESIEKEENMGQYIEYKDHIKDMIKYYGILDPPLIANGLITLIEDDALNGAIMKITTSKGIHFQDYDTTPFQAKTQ
#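 20 nM HPGD preincubated 15 min at room temperature with compound in 50 mM Tris-HCl pH 8, 0.01% Tween 20. Started with 1 mM NAD+ and 30 uM prostaglandin E2; NADH fluorescence (360/450 nm) read 5 times over 30-s intervals, last minus first.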
# CBFb RUNX1 block – qHTS Assay for Compounds Blocking the Interaction Between CBF-beta and RUNX1 for the Treatment of Acute Myeloid Leukemia; AlphaScreen CBFb-His/RUNX1-biotin binding, biochemical; 230,000 tested, under 10 active; AID 1477, 2009; Potency, µM (series often up to 59.8 µM), for the others: at the highest dose activity, negative = inhibition, actives largely listed as inhibitors; Runt-related transcription factor 1 (Homo sapiens) + Core-binding factor subunit beta …; active = well fitted curve in the direction sought with a large enough effect; inconclusive = small, poorly fitted or top-dose-only effect, or another doubt; inactive = no such curve, though single readings can be large; an effect the other way counts as inactive or inconclusive; note: % of control where 0% means no effect
#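 His-tagged CBF-beta and biotinylated RUNX1 (30 nM each) were premixed 20 min at room temperature, exposed to compound for 15 min, then given nickel-chelate and streptavidin AlphaScreen beads (50 ng each). After 90 min, AlphaScreen signal was read.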
# ALDH1A1 inh – qHTS Assay for Inhibitors of Aldehyde Dehydrogenase 1 (ALDH1A1). AID 1030, 2008. Potency, µM (doses to about 75.3 µM), for the others: top-dose activity, negative = inhibition, usual class: inhibitors. Aldehyde dehydrogenase 1A1 (Homo sapiens), P00352. Purified ALDH1A1, NADH fluorescence, propionaldehyde substrate. 220,000 tested, 7.3% active;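 note: potency is the fitted concentration of half-maximal effect; plate controls were no enzyme wells and a reference inhibitor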
# HTT cytoprotect – qHTS Multiplex Assay to Identify Dual Action Probes in a Cell Model of Huntington: Cytoprotection (ATP); PC12 HTT-Q103 induced, cytoprotection, ATP luminescence, 40 h; Potency, µM (highest dose often 56.4 µM), inactives show cytoprotection (ATP increase), usual class: activators; 230,000 tested, 0.14% active; AID 1471, 2008; active = well fitted curve in the direction sought with a large enough effect; inconclusive = small, poorly fitted or top-dose-only effect, or another doubt; inactive = no such curve, though single readings can be large; an effect the other way counts as inactive or inconclusive; note: potency is the fitted concentration of half-maximal effect; % of control where 0% means no effect; nearly all actives have a fitted effect of over 45% in size
#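 Cells were plated at 1500 per well in phenol red-free DMEM with 5% equine and 5% calf serum. Tebufenozide (100 nM final) and compounds were added, then ATPlite reagent, and luminescence was read.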
# * = called active by the depositor; ? = inconclusive; . = no result given; ! = not active in a repeat; [ ] = another dose, or the depositor's remark. Unless noted, calls come from the whole dose curve; as a rule, active = well fitted inhibition curve with a large enough effect (not every such curve was filed as active); inconclusive = small, poorly fitted or top-dose-only effect, or another doubt; inactive = no such curve, though single readings can be large or run the other way.
SMILES,JMJD2E inh,HTT aggregate,HPGD block,CBFb RUNX1 block,ALDH1A1 inh,HTT cytoprotect
Cc1ccc(-c2nnc(N3CCN(C(=O)c4ccco4)CC3)c3ccccc23)cc1,1%,-33%,-15%,-8%,14µM*,-20%[0.074 µM]
CSc1ccccc1NC(=O)c1ccc([N+](=O)[O-])cc1,-24%,0%,.,-7%,14µM*,.
NC1=NC(=Nc2cccc(S(N)(=O)=O)c2)c2ccccc21,4%,5%[9.22 µM],.,11%,3%,4%[10 µM]
Cc1sc2c3ccsc3ccc2[n+]1C,25µM*,?,.,-12%,4.5µM*,20%
COc1ccc(OC)c(NC(=O)C2C3CC4OC(=O)C2C4C3)c1 (stereo not given),3%,-16%,-21%,0%,-5%,18%[10 µM]
O=C(COc1ccc(Br)cc1Br)NC(=S)N1CCCc2ccccc21,-20%,?,-17%,-29%,11µM*,4%
CCn1c(SCC(=O)c2ccc(OC)cc2)nnc1C(C)NC(=O)c1ccc(OC)cc1 (stereo not given),-5%,16%,-16%,9%,12µM*,20%[10 µM]
OCCCn1c(-c2ccccc2)nc(=S)c2c1CCCC2,-4%,.,-18%,12%,2%,2.8µM*
S=C(NCc1cccs1)Nc1ccccc1Cl,2%,11%,14µM*,4%,-2%,16%[0.074 µM]
O=S(=O)(c1ccccc1)N1CCC2(CC1)CN(c1ccccc1)C2,.,.,-8%,.,14µM*,?
Cc1c(C)c(C)c(S(=O)(=O)N2CCNCC2)c(C)c1C,16%,-12%,.,0%,6%,-43%
Cn1c2ccccc2c2cnn(CC(=O)N3CCCCC3)c(=O)c21,?,12%[9.22 µM],.,10%,.,13%[10 µM]
CO/N=C\[C@@H](OC)[C@H](C)/C=C\CC(=O)OC,.,.,.,-4%[13.1 µM],-10%[13.5 µM],6%[10 µM]
O=C(Nc1nc(=S)ss1)c1ccc(Cl)cc1Cl,-7%,4%,22µM*,-6%,6.3µM*,-10%
CCOc1[nH]n(-c2ccccc2)c(=O)c1C=NCc1cccnc1,2%,-1%,.,3%,-2%,-3%
COc1ccccc1OCCNC(=O)C1CCCCC1,-11%,-1%[9.22 µM],.,5%,6%,-25%
O=C(c1ccc2c(c1)OCCO2)N1CCN(c2ccc([N+](=O)[O-])cc2)CC1,-1%,-16%,.,-6%,14µM*,0%[10 µM]
Cc1ccc(-c2cc3c(nn2)-c2ccccc2C3=O)cc1,16%,1%[9.22 µM],.,0%,.,-62%[10 µM]
Cc1ccnc(NC(=O)Nc2ccc3c(c2)OCO3)c1,-4%,-7%,.,-2%,-5%,-84%
COc1ccc(N2CC(C(=O)Nc3nnc(SCC(=O)c4ccccc4)s3)CC2=O)cc1 (stereo not given),-4%,32%,?,?,?,7%[10 µM]
Cc1ccc2c(CN3CCN(C(=O)c4ccco4)CC3)cc(=O)oc2c1C,-11%,7%,.,2%,25µM*,-16%
COc1ccc(CCNC(=O)CSc2nnnn2-c2ccccc2)cc1,-2%,-4%[9.22 µM],-5%,2%,1.6µM*,1%
CCCCCCCCS(=O)C1CCS(=O)(=O)C1 (stereo not given),-3%,1%,-11%,4%,13%,0%
Cc1nn(-c2ccccc2)c2c1C(c1ccc([N+](=O)[O-])cc1)N1C(=N2)C(=O)Nc2ccccc21 (stereo not given),-20%,13µM*,-24%,-21%,-7%,-19%[10 µM]
CCCCCCCCNC(C)C(O)c1ccc(SC(C)C)cc1 (stereo not given),9%,?,-3%,8%,7.9µM*!,-98%
SMILES,JMJD2E inh,HTT aggregate,HPGD block,CBFb RUNX1 block,ALDH1A1 inh,HTT cytoprotect
Cc1nc(C)c(C(=O)NNC(=O)Nc2ccc(Cl)cc2)s1,5%,-8%[9.22 µM],.,11%,.,-2%[10 µM]
Cn1c(=O)[nH]c2sc3c(c2c1=O)CC(C)(C)OC3,14%,-7%,?,-3%,0%,5%
COC(=O)NCC(c1cccnc1)N1CCN(c2ccccc2)CC1 (stereo not given),-7%,-18%,-8%,0%,9%,15%[10 µM]
COc1ccc(NS(=O)(=O)c2csc(C(=O)Nc3ccccc3)c2)cc1,-2%,3%[9.22 µM],.,5%,?,-2%[10 µM]
CN(C)c1ccc(C(=O)Nc2nc3c(s2)CCCC3)cc1,?,5%,?,-4%,?,-44%[10 µM]
Cc1n[nH]c(C)c1CCNCc1ccc(OCC(O)CN2CCCCC2)cc1 (stereo not given),-5%,-2%[9.22 µM],.,2%,5%,2%[10 µM]
CC(=O)Oc1ccc2occ(/C=N/c3cc(=O)[nH]c(=S)[nH]3)c(=O)c2c1,-24%,-23%[9.22 µM],.,0%,.,-4%[10 µM]
CC(C)(C)c1cc(CN(CCO)CCO)cc(C(C)(C)C)c1O,?,?,25µM*,4%,2.5µM*,-17%[0.074 µM]
Cc1ccc(S(=O)(=O)c2c(N)n(Cc3ccco3)c3nc4ccccc4nc23)cc1C,?,13µM*,?,15%,?,-11%
O=C1c2ccccc2C(=O)N1CCCSc1nc2ccccc2o1,0%,6%,20µM*,23%,?,3%[10 µM]
N#Cc1c(N)oc(-c2ccco2)c1-c1ccco1,1.6µM*,-13%,?,3%,?,2%
O=C(CCN1CCc2ccccc2CC1)c1ccc2c(c1)OCCO2,0%,?,-21%,-3%,0.11µM*,-149%
CCN1C(C)=C(C(=O)OC)C(c2ccccc2)N2C(=O)[C@](O)(C(=O)OC)C(c3ccccc3)C(C(=O)c3ccccc3)=C12 (stereo not given in full),.,.,.,17%[13.1 µM],3%[13.5 µM],?
N#Cc1c(NC(=O)Cn2c(=O)oc3ccccc32)oc(-c2ccccc2)c1-c1ccccc1,?,20µM*,?,-22%,13µM*,9%
O=C(/C=C/c1ccc(O)c(O)c1)OC1C[C@](O)(C(=O)O)C[C@@H](O)[C@H]1O (stereo not given in full),.,.,-12%,10%[21.7 µM],24µM*!,-11%

# High-throughput results (PubChem BioAssay)
